Records with an inconclusive call do not appear. Activity calls are given as the source filed them. The call rests on the fitted dose curve; in most records, active means well fitted curve in the direction sought with a large enough effect; inconclusive means small, poorly fitted or top-dose-only effect, or another doubt; inactive means no such curve, though single readings can be large; an effect the other way counts as inactive or inconclusive.
How the values were obtained:
[1] = qHTS of pediatric cancer cell lines to identify multiple opportunities for drug repurposing: Primary screen for U-2 OS cells (AID 1347096); further: nearly all actives have a fitted effect of over 50% in size; further: potency means the concentration at half of the fitted maximal effect
How it was run: (§1)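 Cells (500-1,000/well) in growth media were settled 5 h at 37 degrees C, then given compounds for 48 h. Viability was read as CellTiter-Glo luminescence. Primary runs used MIPE at 11 points (0.78 nM-46 µM) and NPC at 8 points (0.59 nM-46 µM); follow-ups used 11 points.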

[2] = qHTS of pediatric cancer cell lines to identify multiple opportunities for drug repurposing: Primary screen for Saos-2 cells (AID 1347097); further: nearly all actives have a fitted effect of over 40% in size; further: potency means the concentration at half of the fitted maximal effect
How it was run: (§2)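 Plated cells (500-1,000 per well, growth media) were allowed to settle for 5 hours, treated with compound dilutions for 48 hours, then lysed with CellTiter-Glo for 15 min at room temperature before luminescence reading.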

[3] = qHTS of pediatric cancer cell lines to identify multiple opportunities for drug repurposing: Primary screen for SK-N-SH cells (AID 1347098); further: nearly all actives have a fitted effect of over 65% in size; further: potency means the concentration at half of the fitted maximal effect
How it was run: (§3)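 Cells (500-1,000/well) rested 5 h, then received compounds for 48 h; metabolically active cells were measured by CellTiter-Glo luminescence. Final concentrations spanned up to 46 µM (MIPE, 11-point) or 0.59 nM-46 µM (NPC, 8-point) in primary screens, 11-point in follow-ups.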

[4] = qHTS of pediatric cancer cell lines to identify multiple opportunities for drug repurposing: Primary screen for NB1643 cells (AID 1347099); further: nearly all actives have a fitted effect of over 50% in size; further: potency means the concentration at half of the fitted maximal effect
How it was run: as §2

[5] = qHTS of pediatric cancer cell lines to identify multiple opportunities for drug repurposing: Primary screen for LAN-5 cells (AID 1347100); further: potency means the concentration at half of the fitted maximal effect
How it was run: as §1

[6] = qHTS of pediatric cancer cell lines to identify multiple opportunities for drug repurposing: Primary screen for OHS-50 cells (AID 1347103); further: nearly all actives have a fitted effect of over 40% in size; further: potency means the concentration at half of the fitted maximal effect
How it was run: as §3

[7] = qHTS of pediatric cancer cell lines to identify multiple opportunities for drug repurposing: Primary screen for MG 63 (6-TG R) cells (AID 1347105); further: nearly all actives have a fitted effect of over 50% in size; further: potency means the concentration at half of the fitted maximal effect
How it was run: as §2

[8] = qHTS of pediatric cancer cell lines to identify multiple opportunities for drug repurposing: Primary screen for control Hh wild type fibroblast cells (AID 1347106);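 further: series mostly up to about 46 µM; a drop in luminescence marks cytotoxicity and a rise apparent proliferation; nearly all actives have a fitted effect of over 55% in size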
How it was run: as §1

[9] = qHTS of pediatric cancer cell lines to identify multiple opportunities for drug repurposing: Primary screen for Rh41 cells (AID 1347108); further: nearly all actives have a fitted effect of over 70% in size; further: potency means the concentration at half of the fitted maximal effect
How it was run: as §2

[10] = qHTS of pediatric cancer cell lines to identify multiple opportunities for drug repurposing: Confirmatory screen for NB1643 cells (AID 1347109); further: potency means the concentration at half of the fitted maximal effect; nearly all actives have a fitted effect of over 45% in size
How it was run: as §1

[11] = qHTS of pediatric cancer cell lines to identify multiple opportunities for drug repurposing: Confirmatory screen for A673 cells (AID 1347110);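 further: potency means the concentration at half of the fitted maximal effect; cells exposed to compound for 48 h before the viability read; nearly all actives have a fitted effect of over 65% in size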
How it was run: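 Viability was read as ATP luminescence (CellTiter-Glo) after 48 h of compound exposure at 37 C in A673 cells seeded at 500-1,000/well. Titrations reached 46 uM final, with 11 points in the confirmatory screen. Concentration-response curves were fitted directly.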

[12] = qHTS of pediatric cancer cell lines to identify multiple opportunities for drug repurposing: Confirmatory screen for SK-N-MC cells (AID 1347111);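 further: potency means the concentration at half of the fitted maximal effect; cells exposed to compound for 48 h before the readout; nearly all actives have a fitted effect of over 70% in size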
How it was run: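 Metabolically active cells were quantified by ATP-dependent luminescence (CellTiter-Glo, 15 min at room temperature) following 48 h treatment. Cells had been plated at 500-1,000 per well and settled for 5 h beforehand.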

[13] = qHTS of pediatric cancer cell lines to identify multiple opportunities for drug repurposing: Confirmatory screen for BT-12 cells (AID 1347112); further: nearly all actives have a fitted effect of over 55% in size; further: potency means the concentration at half of the fitted maximal effect
How it was run: as §1

[14] = qHTS of pediatric cancer cell lines to identify multiple opportunities for drug repurposing: Confirmatory screen for LAN-5 cells (AID 1347113); further: potency means the concentration at half of the fitted maximal effect; nearly all actives have a fitted effect of over 65% in size
How it was run: as §1

[15] = qHTS of pediatric cancer cell lines to identify multiple opportunities for drug repurposing: Confirmatory screen for DAOY cells (AID 1347114); further: potency means the concentration at half of the fitted maximal effect; nearly all actives have a fitted effect of over 65% in size
How it was run: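 Viability measured as metabolically active cells via CellTiter-Glo luminescence following 48 hours of compound exposure, 11-point dilutions in confirmatory testing. 500-1,000 cells/well plated 5 hours before dosing; controls were DMSO and 2.3 µM bortezomib.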

[16] = qHTS of pediatric cancer cell lines to identify multiple opportunities for drug repurposing: Confirmatory screen for NB-EBc1 cells (AID 1347115);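 further: potency means the concentration at half of the fitted maximal effect; cells exposed to compound for 48 h before the viability read; nearly all actives have a fitted effect of over 45% in size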
How it was run: as §1

[17] = qHTS of pediatric cancer cell lines to identify multiple opportunities for drug repurposing: Primary screen for Rh18 cells (AID 1347102); further: nearly all actives have a fitted effect of over 65% in size; further: potency means the concentration at half of the fitted maximal effect
How it was run: as §1

[18] = qHTS of pediatric cancer cell lines to identify multiple opportunities for drug repurposing: Primary screen for RD cells (AID 1347104); further: nearly all actives have a fitted effect of over 55% in size; further: potency means the concentration at half of the fitted maximal effect
How it was run: as §2

[19] = qHTS of pediatric cancer cell lines to identify multiple opportunities for drug repurposing: Primary screen for Rh30 cells (AID 1347107); further: nearly all actives have a fitted effect of over 75% in size; further: potency means the concentration at half of the fitted maximal effect
How it was run: as §1

[20] = qHTS of pediatric cancer cell lines to identify multiple opportunities for drug repurposing: Primary screen for BT-12 cells (AID 1347101); further: potency means the concentration at half of the fitted maximal effect; nearly all actives have a fitted effect of over 25% in size
How it was run: as §3

Row | Structure (SMILES) | Potency [1] | Potency [2] | Potency [3] | Potency [4] | Potency [5] | Potency [6] | Potency [7] | Potency [8] | Potency [9] | Potency [10] | Potency [11] | Potency [12] | Potency [13] | Potency [14] | Potency [15] | Potency [16] | Potency [17] | Potency [18] | Potency [19] | Potency [20]
1 | O=C(O)c1ccc2cc(-c3ccc(O)c(C45CC6CC(CC(C6)C4)C5)c3)ccc2c1 | inactive | 0.296 µM (active) | 24.1 µM (active) | 0.372 µM (active) | 0.59 µM (active) | 0.243 µM (active) | 0.296 µM (active) | inactive | 5.9 µM (active) | 2.93 µM (active) | 2.93 µM (active) | 1.17 µM (active) | inactive | 1.47 µM (active) | 3.69 µM (active) | 0.737 µM (active) |  |  |  | 
2 | COc1ccc(CC2SC(=O)NC2=O)cc1C(=O)NCc1ccc(C(F)(F)F)cc1 (centres undefined) | inactive | inactive | inactive |  | inactive | inactive | inactive |  | inactive |  |  |  |  |  |  |  | inactive | inactive | inactive | 
3 | O=c1c2ccccc2nc2n1CCc1c-2[nH]c2ccccc12 | inactive | inactive | inactive | inactive | inactive |  | inactive | inactive | inactive |  |  |  |  |  |  |  | inactive | inactive | inactive | 
4 | CN(c1ncccc1CNc1nc(Nc2ccc3c(c2)CC(=O)N3)ncc1C(F)(F)F)S(C)(=O)=O | inactive | 6.62 µM (active) | 24.1 µM (active) | 2.35 µM (active) |  | 5.44 µM (active) | 9.35 µM (active) |  | 9.35 µM (active) |  | 3.69 µM (active) |  | 13.1 µM (active) | 4.65 µM (active) | 6.57 µM (active) |  | inactive | 10.5 µM (active) |  | 10.9 µM (active)
5 | CC(=O)OCC(=O)[C@@]1(O)[C@H](C)C[C@H]2[C@@H]3C=C(C)C4=Cc5c(cnn5-c5ccccc5)C[C@]4(C)[C@@H]3[C@@H](O)C[C@@]21C | 18.7 µM (active) | 18.7 µM (active) | inactive | 13.2 µM (active) |  | 19.3 µM (active) | 18.7 µM (active) | inactive | 18.7 µM (active) | 10.4 µM (active) | 13.1 µM (active) | 2.93 µM (active) | 32.9 µM (active) | 13.1 µM (active) | 18.5 µM (active) | 23.3 µM (active) | 13.2 µM (active) | 16.6 µM (active) |  | 21.7 µM (active)
6 | c1cc(-c2cnn3cc(-c4ccc(OCCN5CCCCC5)cc4)cnc23)ccn1 | inactive |  | 21.5 µM (active) | 3.72 µM (active) | 9.35 µM (active) | 9.68 µM (active) | 18.7 µM (active) |  | 9.35 µM (active) |  |  |  |  |  |  |  | 20.9 µM (active) |  | 18.7 µM (active) | 24.3 µM (active)
